Results filed as inconclusive are left out. Entries that show only a call come without a potency. Activity calls are given as the source filed them. Calls follow the shape of the dose curve; as a rule, active = well fitted inhibition curve with a large enough effect; inconclusive = small, poorly fitted or top-dose-only effect; inactive = flat fitted curve, though single readings scatter.
Experiment: CHOP2 Reporter Counterscreen Assay for Inhibitors of Ubiquitin-specific Protease USP2a;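 also: activated enterokinase alone at 50 pM in a cell-free format rather than USP2a or CHOP2; nearly all actives have a fitted effect of over 55% in size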
Conditions: purified enterokinase, fluorogenic substrate, 485/531 nm; series mostly up to 38.3 µM
In short: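 Cell-free counterscreen with pre-activated enterokinase alone (50 pM final) in 20mM Tris-HCl pH 8.0, 2mM CaCl2, 2mM beta-mercaptoethanol, 0.05% CHAPS; compound preincubation 30 min RT, reporter substrate 25nM final, fluorescence read after 10 min (Ex 485/Em 531).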
With `Cc1nn(C)cc1CNC(=O)c1ccc(Br)o1` the Potency was “inactive”.
In the case of `CCCCCCCC/C=C\CCCCCCCC(=O)NCCc1ccc(O)c(O)c1`, the Potency was “inactive”.
In the case of `CCCCNc1nc2ccccc2nc1NS(=O)(=O)c1cccs1`, the Potency was “inactive”.
For `O=C1/C(=C/C=C/c2ccco2)SC(=S)N1NS(=O)(=O)c1ccccc1`, the Potency was 3.55 µM (active).
In the case of `O=C(CCCN1C(=O)/C(=C\c2ccco2)SC1=S)Nc1ccc(O)cc1C(=O)O`, the Potency was 12.6 µM (active).
With `COc1ccc(/C=C2/SC(=S)N(c3ccc(S(=O)(=O)Nc4nccs4)cc3)C2=O)cc1` the Potency was 11.2 µM (active).
With `COc1ccc(CCN2C(=O)/C(=C\c3ccco3)SC2=S)cc1OC` the Potency was “inactive”.
For `CCOC(=O)C(C)Sc1nnc(Cn2c(=O)sc3ccccc32)n1-c1ccccc1` (stereo not given), the Potency was “inactive”.
In the case of `Cc1cc(=O)oc(C)c1C(=O)NCCc1ccccc1`, the Potency was “inactive”.
For `CCOC(=O)Cn1c(=O)oc2cc(S(=O)(=O)Nc3cc(Cl)ccc3OC)ccc21`, the Potency was “inactive”.
With `CC(C)(C)OC(=O)C[C@H]1C/C=C\C[C@H](CC(=O)N(CCO)Cc2ccccc2)C(=O)NC[C@H](c2ccccc2)OC1=O` the Potency was “inactive”.
With `CC(C)c1ccc(NC(=O)C(c2ccc3c(c2)OCO3)N2CCCCC2)cc1` (stereo not given) the Potency was “inactive”.
With `Nc1c(C(=O)NCC2CCCO2)sc2nc3c(c(-c4ccco4)c12)CC/C3=C\c1ccco1` (stereo not given) the Potency was 3.16 µM (active).
In the case of `Clc1ccc2c(N/N=C/c3ccc(Br)cc3)ccnc2c1`, the Potency was 7.94 µM (active).
In the case of `CCCc1nc(SCC(N)=O)[nH]c(=O)c1CC`, the Potency was “inactive”.
With `O=C1CCCC2=C1C(c1ccco1)Nc1ccc3ccccc3c12` (stereo not given) the Potency was 7.94 µM (active).
In the case of `COc1ccc(C(=O)N/C(=C\c2cccs2)C(=O)N2CCN(C)CC2)cc1OC`, the Potency was “inactive”.
For `COc1ccc(-c2csc(N3CCN(C(=O)c4ccco4)CC3)n2)cc1`, the Potency was “inactive”.
With `O=C(c1ccccc1)N1CCN(C2C3CC4CC(C3)CC2C4)CC1` (stereo not given) the Potency was “inactive”.
With `CCOC(=O)N1CCN(S(=O)(=O)c2ccc(C)cc2)C1c1ccc(OC)cc1` (stereo not given) the Potency was “inactive”.
With `Cc1ccc(S(=O)(=O)N2CCOCC2)cc1NC(=O)CN1C(=O)NC(C)(c2ccc(Cl)cc2Cl)C1=O` (stereo not given) the Potency was “inactive”.
In the case of `Cc1nc2ccccc2c2oc(C(=O)NCCN3CCN(C)CC3)cc12`, the Potency was “inactive”.
In the case of `Cc1ccc(C(=O)NCCCc2ccccc2)s1`, the Potency was “inactive”.
With `O=C1CC(Nc2ccc(N3CCOCC3)cc2)C(=O)N1c1cccc(C(F)(F)F)c1` (stereo not given) the Potency was “inactive”.
In the case of `CCc1ccccc1OCC(=O)Nc1ccc(N2CCCC2)cc1C`, the Potency was 10 µM (active).
For `CCCn1nnc(NC(=O)c2cccc(OCC(C)C)c2)n1`, the Potency was “inactive”.
With `Cc1ccccc1OCCn1nc(C(=O)O)c2ccccc2c1=O` the Potency was “inactive”.
With `CCO[C@H]1OC(C(=O)N2CCCCCCC2)=C[C@@H](c2ccc(C(F)(F)F)cc2)[C@@H]1CCCO` the Potency was “inactive”.
In the case of `Cc1ccc(S(=O)(=O)Nc2cc(C)c(O)c(S(=O)(=O)c3ccc(C)cc3)c2)cc1`, the Potency was “inactive”.
For `Cc1ccc(C(=O)Nc2nnc(CC(=O)N/N=C/c3ccc(O)c(O)c3)s2)cc1`, the Potency was 2.82 µM (active).
For `CC(=O)Nc1ccc(NC(=O)[C@@H](NC(=O)c2cccc(C)c2)C(C)C)cc1`, the Potency was “inactive”.
For `Cc1cc(-c2csc(NCc3ccccc3)n2)c(C)n1C`, the Potency was 12.6 µM (active).
For `COc1cccc(NC(=O)c2ccccc2-c2nc(-c3cccc(C)c3)no2)c1`, the Potency was “inactive”.
In the case of `O=C(O)CCn1c(C2CCCCC2)nc2ccccc21`, the Potency was “inactive”.
In the case of `CC(CN1CCCCC1)OC(=O)c1ccc(Cl)cc1` (stereo not given), the Potency was “inactive”.
With `Cc1ccc(S(=O)(=O)N2[C@@H](c3ccc(C(C)(C)C)cc3)C(C(=O)O)=CC[C@H]2c2ccc(Cl)cc2)cc1` the Potency was 10 µM (active).
In the case of `CCC(C)NC(=O)CSC1=Nc2ccccc2C2=NC(c3ccccc3)C(=O)N12` (stereo not given), the Potency was “inactive”.
In the case of `Cn1c(=O)[nH]c(=O)c2c1nc(NCc1ccccc1)n2CCCc1ccccc1`, the Potency was “inactive”.
In the case of `Cc1cc(Cl)ccc1NC(=S)NCCCN1CCCC1=O`, the Potency was “inactive”.
In the case of `CC(=O)c1ccc2c(c1)C1C=CCC1C(C(=O)O)N2` (stereo not given), the Potency was 11.2 µM (active).

From PubChem BioAssay AID493169 (National Center for Advancing Translational Sciences (NCATS), 2011)
Potency is read from the fitted curve at half-maximal effect.
